Holding throughout (test): DAPPL (digital affinity profiling via proximity ligation, sequencing); 10 mM Tris-HCl pH 7.5, 50 mM NaCl, 1 mM DTT, 4% glycerol, room temperature, 30 min; GST-TFs on glutathione beads, 16-mer random dsDNA library, 0.1% formaldehyde crosslink after washing; high values mean tight binding
What all share (conditions): protein: recombinant; tags: N-terminal GST; dsDNA, one strand shown

In assay [1] the target is T1, ELK4 (Homo sapiens, UniProt P28324-2 1-405).
T1 sequence: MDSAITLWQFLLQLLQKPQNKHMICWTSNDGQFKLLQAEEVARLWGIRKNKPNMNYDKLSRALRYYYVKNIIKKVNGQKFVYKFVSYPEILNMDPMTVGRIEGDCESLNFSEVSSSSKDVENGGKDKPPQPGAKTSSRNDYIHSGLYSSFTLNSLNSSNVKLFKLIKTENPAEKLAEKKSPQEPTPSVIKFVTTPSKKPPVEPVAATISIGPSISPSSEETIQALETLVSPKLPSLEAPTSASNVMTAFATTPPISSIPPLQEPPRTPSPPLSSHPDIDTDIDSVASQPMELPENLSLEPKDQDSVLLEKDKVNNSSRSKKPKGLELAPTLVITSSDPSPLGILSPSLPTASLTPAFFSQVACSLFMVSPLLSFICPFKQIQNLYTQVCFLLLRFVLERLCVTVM
In a few lines:
(§1)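 Sequencing on an Illumina NextSeq500 followed washing, crosslinking with 0.1% formaldehyde, proximity ligation (BsaI/T4 ligase, 1 h, 37 °C) and PCR amplification of pools that had been incubated for 30 min at room temperature with 200 nmole of a random double-stranded 16-mer DNA library in Tris/NaCl/DTT/glycerol buffer. Each pool held DNA-barcoded human transcription factors, expressed in yeast as GST fusions and captured on glutathione beads, plus a tag-only sample. Binding signal is a hexamer's read frequency for a factor divided by its frequency in the tag-only sample.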

The target in assay [2] is T2, ELF3 (Homo sapiens, UniProt P78545 1-371).
T2 sequence: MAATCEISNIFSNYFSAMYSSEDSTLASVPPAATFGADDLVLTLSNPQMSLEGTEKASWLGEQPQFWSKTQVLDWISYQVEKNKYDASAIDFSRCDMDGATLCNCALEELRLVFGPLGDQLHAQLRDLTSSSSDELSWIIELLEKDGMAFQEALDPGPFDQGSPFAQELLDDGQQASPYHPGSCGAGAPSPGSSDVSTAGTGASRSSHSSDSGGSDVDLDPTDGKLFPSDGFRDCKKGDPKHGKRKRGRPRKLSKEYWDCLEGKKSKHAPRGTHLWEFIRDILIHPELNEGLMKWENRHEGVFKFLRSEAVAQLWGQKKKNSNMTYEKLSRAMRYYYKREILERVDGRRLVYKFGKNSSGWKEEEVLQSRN
The gist of the method: as §1

Assay [3] addresses T3, ERF (Homo sapiens, UniProt P50548 1-548).
T3 sequence: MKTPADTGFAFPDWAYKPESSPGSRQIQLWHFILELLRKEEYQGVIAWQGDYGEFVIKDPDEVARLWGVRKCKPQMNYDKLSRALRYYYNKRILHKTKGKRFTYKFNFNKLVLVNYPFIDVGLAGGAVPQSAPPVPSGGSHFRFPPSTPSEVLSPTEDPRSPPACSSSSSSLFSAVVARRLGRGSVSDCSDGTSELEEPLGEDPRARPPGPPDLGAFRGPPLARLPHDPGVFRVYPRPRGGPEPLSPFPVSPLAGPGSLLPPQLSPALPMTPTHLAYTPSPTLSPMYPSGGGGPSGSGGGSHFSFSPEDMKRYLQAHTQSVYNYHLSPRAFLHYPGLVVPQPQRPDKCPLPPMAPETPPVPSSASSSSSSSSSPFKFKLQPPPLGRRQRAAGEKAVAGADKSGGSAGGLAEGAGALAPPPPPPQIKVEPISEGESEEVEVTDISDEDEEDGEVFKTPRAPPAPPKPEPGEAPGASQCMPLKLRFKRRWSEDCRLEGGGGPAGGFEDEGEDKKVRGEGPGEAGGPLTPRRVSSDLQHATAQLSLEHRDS
In a few lines:
as §1

For assay [4], the target named is T4, ETV3L (Homo sapiens, UniProt Q6ZN32 1-361).
T4 sequence: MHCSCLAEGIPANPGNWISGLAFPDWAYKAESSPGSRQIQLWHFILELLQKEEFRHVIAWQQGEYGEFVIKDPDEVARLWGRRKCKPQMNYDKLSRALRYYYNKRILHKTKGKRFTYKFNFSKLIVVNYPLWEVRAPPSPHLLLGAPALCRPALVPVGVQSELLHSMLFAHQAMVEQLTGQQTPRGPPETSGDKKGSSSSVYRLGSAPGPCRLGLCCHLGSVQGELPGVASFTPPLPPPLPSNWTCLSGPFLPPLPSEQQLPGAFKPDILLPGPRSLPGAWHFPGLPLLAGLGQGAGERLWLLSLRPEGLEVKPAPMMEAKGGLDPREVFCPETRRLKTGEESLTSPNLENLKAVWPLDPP
The gist of the method: as §1

Assay [5] concerns the target T5, ETS2 (Homo sapiens, UniProt P15036 1-469).
T5 sequence: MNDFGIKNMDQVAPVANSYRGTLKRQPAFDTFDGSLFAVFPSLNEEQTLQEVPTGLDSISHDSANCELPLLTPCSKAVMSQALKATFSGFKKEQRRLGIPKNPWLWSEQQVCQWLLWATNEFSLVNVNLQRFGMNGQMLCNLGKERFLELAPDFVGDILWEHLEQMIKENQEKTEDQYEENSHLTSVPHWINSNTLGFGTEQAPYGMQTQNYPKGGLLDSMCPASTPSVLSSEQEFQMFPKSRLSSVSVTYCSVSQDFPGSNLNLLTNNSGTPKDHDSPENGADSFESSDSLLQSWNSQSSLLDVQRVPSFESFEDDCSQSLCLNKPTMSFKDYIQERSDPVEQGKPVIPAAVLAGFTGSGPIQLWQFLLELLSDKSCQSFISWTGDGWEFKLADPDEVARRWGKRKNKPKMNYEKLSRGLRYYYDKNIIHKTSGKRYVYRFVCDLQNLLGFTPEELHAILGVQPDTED
The gist of the method: as §1

Assay [6] addresses T6, SPDEF (Homo sapiens, UniProt O95238 1-335).
T6 sequence: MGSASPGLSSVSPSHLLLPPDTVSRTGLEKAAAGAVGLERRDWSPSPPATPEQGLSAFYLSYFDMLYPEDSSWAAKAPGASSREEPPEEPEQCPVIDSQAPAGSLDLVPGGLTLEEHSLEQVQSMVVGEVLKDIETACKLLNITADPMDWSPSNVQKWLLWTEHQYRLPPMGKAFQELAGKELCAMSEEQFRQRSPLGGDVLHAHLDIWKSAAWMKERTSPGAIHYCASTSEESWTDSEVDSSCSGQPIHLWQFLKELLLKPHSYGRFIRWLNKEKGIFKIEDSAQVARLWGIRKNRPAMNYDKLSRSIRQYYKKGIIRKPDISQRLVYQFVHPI
In a few lines: as §1

Assay [7] has as its target T7, ETV7 (Homo sapiens, UniProt Q9Y603 1-341).
T7 sequence: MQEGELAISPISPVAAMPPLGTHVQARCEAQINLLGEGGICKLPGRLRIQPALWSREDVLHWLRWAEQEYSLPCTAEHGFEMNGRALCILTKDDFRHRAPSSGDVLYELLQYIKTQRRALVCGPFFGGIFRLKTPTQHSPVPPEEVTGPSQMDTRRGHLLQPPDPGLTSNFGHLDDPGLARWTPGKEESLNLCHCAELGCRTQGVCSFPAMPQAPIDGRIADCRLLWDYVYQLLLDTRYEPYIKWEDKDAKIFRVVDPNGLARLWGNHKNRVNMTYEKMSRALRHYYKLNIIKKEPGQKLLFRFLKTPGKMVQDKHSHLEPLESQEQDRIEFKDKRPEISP
The gist of the method:
as §1

Assay [8] concerns the target T8, ETV3 (Homo sapiens, UniProt P41162-2 1-143).
T8 sequence: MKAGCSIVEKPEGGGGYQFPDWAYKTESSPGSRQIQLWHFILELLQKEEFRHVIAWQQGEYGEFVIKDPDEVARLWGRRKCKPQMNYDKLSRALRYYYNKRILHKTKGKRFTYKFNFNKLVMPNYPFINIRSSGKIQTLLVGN
In a few lines:
as §1

Assay [9] addresses ETV6 (Homo sapiens, UniProt P41212 1-452). In a few lines: as §1

This passage reports binding signal results from publication PMC7862700, “An all-to-all approach to the identification of sequence-specific readers for epigenetic DNA modifications on cytosine”.

Chain of ETV6 (P41212 whole entry): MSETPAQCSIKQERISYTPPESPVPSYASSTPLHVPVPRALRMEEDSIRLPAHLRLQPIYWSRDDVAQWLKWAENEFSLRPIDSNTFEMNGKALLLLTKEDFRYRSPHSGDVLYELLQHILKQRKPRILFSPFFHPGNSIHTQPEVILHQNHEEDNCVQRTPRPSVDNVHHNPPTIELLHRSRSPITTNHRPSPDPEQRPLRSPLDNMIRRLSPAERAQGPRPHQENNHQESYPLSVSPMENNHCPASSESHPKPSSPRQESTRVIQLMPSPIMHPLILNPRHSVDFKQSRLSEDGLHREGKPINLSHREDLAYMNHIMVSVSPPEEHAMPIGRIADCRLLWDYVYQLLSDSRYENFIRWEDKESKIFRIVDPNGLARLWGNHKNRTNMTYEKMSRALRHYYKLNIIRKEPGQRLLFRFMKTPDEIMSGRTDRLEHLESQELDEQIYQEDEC

Turning to TTAGAT, the binding signal in assay [1] is 1.23 fold enrichment (6-mer frequency, TF over GST control); in assay [2], 1.05 fold enrichment (6-mer frequency, TF over GST control); in assay [3], 1.21 fold enrichment (6-mer frequency, TF over GST control); in [4], 1.04 fold enrichment (6-mer frequency, TF over GST control); in assay [5], 1.01 fold enrichment (6-mer frequency, TF over GST control); in assay [6] it was 1.08 fold enrichment (6-mer frequency, TF over GST control). In addition, the binding signal in [7] is 1.03 fold enrichment (6-mer frequency, TF over GST control); in assay [8] it was 1.07 fold enrichment (6-mer frequency, TF over GST control); in assay [9], 1.03 fold enrichment (6-mer frequency, TF over GST control).
